About 79,000 compounds went through this panel and 15% of them were active in at least one assay; those are over-represented in the sample as a whole. Values without a mark were called inactive. Rule as the data show it: active = growth inhibition above about 70%; inactive = the rest.

This test is described as follows: NCI Yeast Anticancer Drug Screen. Data for the bub3 strain (AID 167). To be noted: S. cerevisiae bub3 mutant strain, at 3.7 µM, active compounds read high. Put shortly:
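Compounds were applied to a genetically altered yeast strain carrying a cell-cycle control defect. Growth inhibition was scored against vehicle-treated controls.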
For the compound `CCCc1cc(C(=O)OCC)cc(CCC)c1O`, the growth inhibition was 10%.
Take `CC(C)[N+]([O-])(CCCNc1c2ccccc2nc2cccc([N+](=O)[O-])c12)C(C)C`: the growth inhibition is -8%.
The figure for `COc1cc2c3c(cccc3c1)C(=O)N(CCN(C)C)C2=O` is -12%; for `NC(=O)NN=C(CS)CS` it is -7%.
On to `Cc1ccc(NC(=O)/C(Cl)=C(\Cl)C(=O)O)cc1C`, for which the growth inhibition was 5%.
The figure for `CCN(CC)CC[n+]1ccc2c(C)c3[nH]c4ccc(O)cc4c3c(C)c2c1` is 3%; for `CC(CC(C)(C)[N+](C)(C)C)[N+](C)(C)C` (centres undefined) it is -8%; for `COc1ccc(OC)c2cc3ccccc3cc12` it is 8%.
The figure for `Nc1ncncc1C(C1=C(O)COC1=O)C1=C(O)COC1=O` is -1%; for `CSC1=NNC(SC)=NN1` it is 6%; for `Cc1c(Cl)ccc2c1S(=O)(=O)c1cccc(Cl)c1-2` it is -13%.
The figure for `[O-][n+]1c2ccc(O)cc2nc2ccc(Cl)cc21` is 2%; for `COc1ccc2ccc3ccccc3c2c1C=O` it is 0%.
For the compound `Nc1ccc2c(c1)C(=O)c1cccc(N)c1C2=O`, the growth inhibition was 2%.
To `O=C(c1ccc(Cl)cc1Cl)C(Cl)Cl` belongs -11%; to `COc1cc(C(=O)/C=C/c2ccccc2O)ccc1O`, 53%.
The figure for `O=Cc1cccc2ccc3ccccc3c12` is -4%.
The figure for `O=C(Nc1ccc(Cl)cc1)OCC#CCCl` is 3%; for `Cn1ccnc1Oc1ccc(Cl)cc1` it is -3%.
As for `c1ccc2c(c1)C(=NCCCN1CCCCCC1)c1cccn1-2`, the growth inhibition is -4%.
To `C/C(=N\O)C1CC2C=C(C#N)C1N(Cc1ccccc1)C2` (centres undefined) belongs -5%; to `O=[N+]([O-])C(=C(Sc1ccccc1)Sc1ccccc1)C(Cl)=C(Cl)Cl`, 18%; to `CCCCCCCCCC/C=C\C(=O)O`, -15%.
On to `COc1ccc(N=C2C(=O)Nc3ccc(Br)cc32)cc1`, for which the growth inhibition is -7%.
In the case of `COc1ccccc1C(=O)OCC1CCCN2CCCCC12` (centres undefined), the growth inhibition was -20%.
For `CC(C)(Br)C(=O)/C=C/c1ccc(Cl)c(Cl)c1`, the growth inhibition is -3%.
For the compound `Nc1ccccc1CC(O)C(=O)O` (centres undefined), the growth inhibition is -14%.
For the compound `CC(=O)N/N=C/C(C)(C)C(C)(C)/C=N/NC(C)=O`, the growth inhibition is -4%.
Take `CN(C)c1nc2sc3c(c2c(=O)o1)CCCC3`: the growth inhibition is 39%.
To `CC(C)OC(=O)Oc1ccccc1OC(=O)OC(C)C` belongs 0%; to `Cc1ccc(N)c(S)c1`, -11%.
The figure for `O=C(O)c1ccccc1NC(=S)c1ccccc1` is -12%; for `COC(=O)c1ccc(NCC2=CC(=O)C=CC2=O)cc1O` it is 10%.
To `NC(N)=N/N=C\c1c2ccccc2cc2ccccc12` belongs -55%.
Turning to `COC(=O)CSSCc1ccc([N+](=O)[O-])cc1`, the growth inhibition is 5%.
The figure for `CCS(=O)(=O)c1ccc(/C=C/C=N/NC(=S)NCC(C)C)cc1` is 4%.
To `N#CC(C(=O)Nc1ccccc1)C1=C(Cl)C(=O)c2ccccc2C1=O` (centres undefined) belongs -5%; to `C[C@H](CCC(=O)NN)[C@H]1CC[C@H]2[C@@H]3CC[C@@H]4C[C@H](O)CC[C@]4(C)[C@H]3CC[C@]12C`, 1%.
To `CC[n+]1ccc2c(C)c3[nH]c4ccc(O)cc4c3c(C)c2c1` belongs -16%.

These data come from PubChem BioAssay (NCI).
